The text below walks through data of the supplement of paper PMC10105736.

A number with no mark means an inactive call.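 How the source made its calls: active = MAPPIT score above the 99th percentile of random reference set scores in the same batch; inactive = at or below it.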

Holding throughout (assay): MAPPIT interaction score (arbitrary units); higher = stronger binary interaction signal, active = hit call of the paper
The target in experiment [1] is CG11723. To be noted: MAPPIT configuration: N-N; pair source set: screen_2.
Experiment [2] concerns the target CG31624. To be noted: MAPPIT configuration: N-N; pair source set: screen_2.
Experiment [3] concerns the target CG11149. As to conditions: pair source set: RRS.
In experiment [4] the target is CG14323. To be noted: MAPPIT configuration: N-N; pair source set: RRS.
For experiment [5], the target named is CG34268. As to conditions: MAPPIT configuration: N-N; pair source set: RRS.
For experiment [6], the target named is CG10510. As to conditions: MAPPIT configuration: N-N; pair source set: Finley_Y2H.
The target of experiment [7] is CG31111. To be noted: MAPPIT configuration: N-N; pair source set: DPIM.
In experiment [8] the target is CkIIbeta.
Experiment [9] has as its target Pkc98E. As to conditions: MAPPIT configuration: N-N; pair source set: Finley_Y2H.
Experiment [10] deals with CG10918. To be noted: MAPPIT configuration: N-N; pair source set: Finley_Y2H.
For experiment [11], the target named is CG11555. As to conditions: MAPPIT configuration: N-N; pair source set: Curagen_high_conf.
Experiment [12] deals with CG5708. To be noted: MAPPIT configuration: N-C; pair source set: screen_4.
For experiment [13], the target named is CG11596. As to conditions: MAPPIT configuration: N-N; pair source set: Finley_Y2H.
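Further: HEK293T cells with Epo stimulation, STAT-responsive firefly luciferase reporter, fold induction versus unstimulated cells divided by the larger fold induction of two negative controls lacking either bait or prey.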

B1: su(sable) (protein)
chain: MSVALADEPLIDLEEDLEDGEIDDDEEDEQQSSKIQVQKKTFVGDDDVQFVGVEAKNQNDDEDVVYVGPSTDAVCLQNSNSTKSKKPRPLEDDHASSIELAIANALKKKGIEPPMPRMRSSNQDTSDQSLEGSGEGLATANPLLQSTRSSRRRKRKKEREREQKKDKEQQNRSRRDENDVSVVPGGVEDMDEYEMMNVRGGSPPPGGAAPPLSSCGQRFSGADWDMDDGSAATGAAGLGAGGGGGYNSHSSYDSYSDEETNGPGLMNQRRRTRRDNEKEHQRGVNNRKRRDRDRLEGGLAGSGSKRNRRDSGEGGGGGQEKMGGSNRVEPRKLELCKFYLMDCCAKRDKCSYMHKEFPCKYYYLGMDCYAGDDCLFYHGEPLSEQLRNVLLKHMETAPKEILGDFKRISRDIAIVQMTRRHEQLCDQLNRENTWNSIGCGLMGKRQDHQMQQQQQQLQHQQLQQQQEQQQTQQQAAADGGGCIPSLLDMVINPPLSENKRKSRWTEKMGAKAAAGAAGSSERDSTSPDAKPLPPHLDLANLSHVLSAENMAKLNKLGITNLEQMLQVPFGQLTEAGLTLVEIGEIQRKAEDAKPQTQAELESSTPPSKRETEANNSNSKSNGLIMVDYTQYLKDAHVSFSGNDPLDDDRDDDEQLIIDDGNDSTAEEDQQPKKAKAPPAATHESSTEEAPLPSVFDLPSFMNNMLGQGSSARQLLPASATSPNQENAHLPGGDQSTHKSAPIGGGTSTNVLGRILFGDKQSDPEARAAFYRDIIRNPFKAHSGDGDVDSSNENSNSNSHSLTPTPTPEPGSQSPKPEDHDQDMPELPVIAPALPPTTPSLYVRRSMYDFDPVKEQEHGRQELLTEEKEQYQRDTDMRLPFEPMKHYMPATEIDAAIFSHTPIRWQLHEVTIEESSYAQIRASALHKEQRELRDPRMRRILGLPETPDNSGPLGSVPIMGPSSFSVDNIARCATTIASPDLETAVRDSTPSSPPPSVVNLPSMSVPPPSMRVPPPNIQVEKPTVRTDPRRDPRRAVLQAPTKGASTANTTAPNASGGSKQISEIRSLLQVSNWYNNLGTNNKIMVNQQLALVFTELKKFHQLPNDAPKIFDVSFIVNNTTLQQIFAKLFIFVDDNGEVVQIPEEPNGNGAALGGGGDSGGGVGGGGGGGGVVLPNLSQPPPNLSQMLRLPPPNIRMLRMSGMMMQMGNVGPPFNQPPPRGGLMGMPPNGNGLNQGVGNLGGLGQLGINQGGGPVPNGNPFNPFGGNNGGGAGVMNNMNSMGNMGMGFNNFNNNGGRGGHFPGGGSGGNGNGNNRNQRGGNHRNRNI
With B1, the MAPPIT interaction score in experiment [1] is 0.327; in [2], 1.52.

B2: wuho (protein)
chain: MCTTISFAEPEIVLGHGRRVLFVNPDDLQIFKEIELPPDLGLKGHTSQSQESCTAAAAASTATAASGQAPGGKEQQLANQPEEGGTSASASGLGCATSTSVQNVAYSPDGQLLAVTTSGKQKALLLYRSRPENARLLSARPLARASSALRFCSDSSSILVTDKTGDCYQYDCVEVEAPPRLLLGHLSVVYDILWSEDQQHIITCDRDDKIRVTNYPATFDIHSYCLGHREFVSGLALLTEQHIASASGDKTLRVWNYIQGKELLQHELPAPAVRLLVRQLEPEKVFQAAVLFYEHVDALGLYRLERSSDDTWSVTATQLVCAEAGSWSISNFTLTSDRIYITGAENERLSLRVYDIATGQPASSGVPEGWLKMVLDGLGANEEGAPPFIPEDLSVWFKKRFDNVSDYLERKKRRIEEQQQQKCG
On to B2, for which the MAPPIT interaction score is 0.206 in experiment [3] (MAPPIT configuration: N-C), -0.175 in experiment [3] (MAPPIT configuration: N-N), 0.00913 in experiment [4] and 0.0545 in experiment [5].

B3: CkIIalpha (protein)
chain: MTLPSAARVYTDVNAHKPDEYWDYENYVVDWGNQDDYQLVRKLGRGKYSEVFEAINITTTEKCVVKILKPVKKKKIKREIKILENLRGGTNIITLLAVVKDPVSRTPALIFEHVNNTDFKQLYQTLTDYEIRYYLFELLKALDYCHSMGIMHRDVKPHNVMIDHENRKLRLIDWGLAEFYHPGQEYNVRVASRYFKGPELLVDYQMYDYSLDMWSLGCMLASMIFRKEPFFHGHDNYDQLVRIAKVLGTEELYAYLDKYNIDLDPRFHDILQRHSRKRWERFVHSDNQHLVSPEALDFLDKLLRYDHVDRLTAREAMAHPYFLPIVNGQMNPNNQQ
Turning to B3, the MAPPIT interaction score is 0.0158 in experiment [6]; 0.429 in experiment [7]; 3.22 in [8] (MAPPIT configuration: N-C, pair source set: Lit-BM-16); 4.3 (active) in [8] (MAPPIT configuration: N-N, pair source set: Lit-BM-16); 4.3 (active) in experiment [8] (MAPPIT configuration: N-N, pair source set: screen_1); 0.257 in experiment [9].

B4: Fer2LCH (protein)
chain: MKFFVALALFACLGSLALAKDDEYCQNTVITACSTSAFSANSICNARFAGIDHIEPEIQSYINANLAKSYDYLLLATHFNSYQKNRPGFQKLYQGLSDRSFEDSIALIKQVTRRGGIVDFNTRHESSGSVSTKRGTLEVDELHSLALALDTEKQLATGATHVHSRATHATDAERDPELAHYFEENFLGKQAESVRKLSGYANDLAKLMKVPDPSLSVYLFDEYLQKQ
Take B4: in [10], the MAPPIT interaction score is 0.0432.

B5: PolE2 (protein)
chain: MDVDLLPLRKRITNTFKLCGFLIRSENSSYLAEQLLPFDAAERDKWLTVITENLQSQKLLTPHVERAALEKAINELNRVGLDEGETVFALIDAFTVPRFRYNQRIKKFELDTQPRQLLTAPRMKSDYMQQRYAMLLQKTLRHDLFAPAVIQDGVGAEAQAKKFKLQFAENLLATSAMKEAVVLGLLTQLKEGKFYVEDPTGCVQLDLTGARFHAGFFCEGCFVLAEGNYNNGVLKVDGLGFPPAEPANSSRAFFGTANTWGGESAKLLKYSAGLQELERTNTETTIVFLSDVRLDLPVVMEKLRQLFVGYDSCPPQAIVLMGPFTASTRNHHELRHHLDALGGLAAGCEQLKKQTDLILVPSSEDPTAPNILPRAPIPECLAAGLLKAWPRTQLATNPCRLQYCTQQIVVCRLDLMAKFCRNTLHFPEDTSQIEQHFARTIVCQGHLVPIHPIAMPVHWDYDPALWLYPLPDLIVMGDSCQSFSSSQHGCTVLNTGSFVKSKFAFKVYIPATRTIEDSEIPDELE
Regarding B5, the figures for the MAPPIT interaction score in [11] and in experiment [12] were 0.14 and 1.19, respectively.

B6: TfIIFbeta (protein)
chain: MSKEDKEKTQIIDKDLDLSNAGRGVWLVKVPKYIAQKWEKAPTNMDVGKLRINKTPGQKAQVSLSLTPAVLALDPEEKIPTEHILDVSQVTKQTLGVFSHMAPSDGKENSTTSAAQPDNEKLYMEGRIVQKLECRPIADNCYMKLKLESIRKASEPQRRVQPIDKIVQNFKPVKDHAHNIEYRERKKAEGKKARDDKNAVMDMLFHAFEKHQYYNIKDLVKITNQPISYLKEILKDVCDYNMKNPHKNMWELKKEYRHYKTEEKKEEEHKSGSSDSE
For B6, the MAPPIT interaction score in experiment [13] is 0.174.
